# Assay results as given in PubChem BioAssay (NCI).
# Values joined by “and” are separate entries in the source; they are usually repeats but may differ in a detail not shown here. Equal values may be shown once. This is part of a sample that, as a whole, favours compounds with a hit. Of some 83,000 tested, about 20% had one in any assay.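 48-hour exposure, single concentration, 96-well plates; percent growth endpoint where 0 means no net growth. Active: below 10.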 Active and inactive are the calls of the source.
# Test system: MDA-MB-468 breast
# Test: NCI-60 one-dose screen, 48 h (100 = growth as untreated, 0 = no growth, -100 = all killed)
# Details: 10 µM unless noted
row,Compound,growth
1,Cc1ccc(NCSc2ccc(Cl)cc2)cc1,-0.979% (active) and 43.6% (inactive)
2,O=C1Nc2ccccc2/C1=C/c1cccn1CCCCCn1c2ccccc2c(=O)c2ccccc21,37.6% (inactive)
3,CS(=O)(=O)Nc1cc(-c2ccc3ncnc(Nc4ccc5[nH]ncc5c4)c3c2)cnc1Cl,16.6% (inactive)
